Screening data from PubChem BioAssay.
This is one part of a sample in which hits are shown more often than they occur.
14-3-3g Raf: modulators of 14-3-3 gamma protein binding, primary screen, biochemical, fluorescence polarization | FP, 14-3-3gamma / TMR-pS259-Raf peptide binding | inhibition, % at 40 µM | 160,000 tested, 0.19% active; in the data active means inhibition above about 30%;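 further: 0% = protein plus tracer without compound and 100% = blank with tracer alone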
Target sequence (P61981 whole entry, looked up): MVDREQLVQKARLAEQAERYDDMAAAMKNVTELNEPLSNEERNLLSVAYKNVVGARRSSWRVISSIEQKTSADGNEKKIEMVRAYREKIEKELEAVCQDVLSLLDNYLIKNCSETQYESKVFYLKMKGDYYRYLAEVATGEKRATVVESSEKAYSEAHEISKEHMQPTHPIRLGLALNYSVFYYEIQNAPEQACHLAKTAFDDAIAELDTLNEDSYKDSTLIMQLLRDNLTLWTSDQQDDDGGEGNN
The depositor's hits bear a star; ! = a repeat was not active.

SMILES	14-3-3g Raf
Cc1c(NC(=O)CSc2nnnn2Cc2ccccc2)c(=O)n(-c2ccccc2)n1C	-0.9
CCCOC(=O)c1ccc(NC(=O)C2CCCO2)cc1 (stereo not drawn)	2.3
O=C1C2C3C=CC(C2C(=O)N1c1ccccc1)C1C2C(=O)N(c4ccccc4)C(=O)C2C31 (stereo not drawn)	-3.2
C=CCNc1ccc2c3c(cccc13)C(=O)N(c1ccccc1)C2=O	158.1*
COc1ccc(Cl)cc1NC(=O)CN1C(=O)CCS(=O)(=O)c2ccccc21	-6.1
CCc1ccc(NCc2nc(-c3ccccc3)no2)cc1	-1.2
CCOC(=O)c1cnc(SCC(=O)c2ccc3c(c2)OCCO3)nc1N	-3.9
Cc1ccc(S(=O)(=O)N2CCCC2C(=O)O)cc1 (stereo not drawn)	53.0*!
CCCSc1nnc2c(n1)OC(c1cccs1)Nc1ccc(Br)cc1-2 (stereo not drawn)	-26.0
CC(=O)Oc1ccc2ccccc2c1C=Nc1cc([N+](=O)[O-])ccc1C	87.0*
CCOC(=O)c1cc2c(n(-c3ccc(C)cc3)c1=O)CC(C)(C)CC2=O	-6.7
COCCCNC(=O)CSc1ccc2c3c(cccc13)C(=O)c1ccccc1-2	104.6*
O=[N+]([O-])c1cc(S(=O)(=O)C(Cl)(Cl)Br)ccc1NCc1ccccc1	-4.2
Cc1ccc2cc3cc(C(=O)N4CCN(c5ccc([N+](=O)[O-])cc5)CC4)oc3nc2c1	-13.2
CSc1nnc2c(n1)OC(c1ccccc1O)Nc1ccccc1-2 (stereo not drawn)	0.7
NC(=O)c1cc(N)ccc1N1CCCC1	30.6*
O=C(NCCSc1c(-c2ccc(Cl)cc2)[nH]c2ccccc12)c1cccs1	3.3
CCN(CC)c1ccc2cc(C(=O)Nc3ccc(C)cc3)c(=O)oc2c1	-8.8
Cc1ccc(C(=O)COC(=O)c2cccc(N3C(=O)C4C5CCC(C5)C4C3=O)c2)cc1[N+](=O)[O-] (stereo not drawn)	-7.1
Cc1c(N=Cc2cc([N+](=O)[O-])cc(Br)c2O)cccc1[N+](=O)[O-]	0.1
Cc1ccc(C)c(Nc2ccc3nonc3c2[N+](=O)[O-])c1	-9.6
COc1cccc2cc(-c3csc(-c4ccc([N+](=O)[O-])cc4)n3)c(=O)oc12	-7.2
Nc1ccccc1Nc1c(N)c(=O)oc2ccccc12	-18.3
COC(=O)C1=C(C)NC(=S)NC1c1cccc(Cl)c1 (stereo not drawn)	4.8
Cc1cc(C)cc(NC(=O)CSc2nnc(COc3ccccc3Cl)o2)c1	1.0
SMILES	14-3-3g Raf
COc1ccc(-c2nc(CS(=O)CC(=O)NCc3cccnc3)c(C)o2)cc1 (stereo not drawn)	-3.2
Cc1nc(N=Nc2ccc(C(=O)O)cc2)c(COP(=O)(O)O)c(C=O)c1O	69.2*
COc1ccc(-n2nc3c(c2NC(=O)c2ccccc2[N+](=O)[O-])CS(=O)C3)cc1 (stereo not drawn)	4.3
O=C1C2C3C=CC(C2C(=O)N1c1ccc(O)cc1)C1C2C(=O)N(c4ccc(O)cc4)C(=O)C2C31 (stereo not drawn)	63.7*
O=C(NC(=O)N1CCN(c2ccccc2F)CC1)c1ccccc1	2.4
CC1CCC2C(=O)N(c3ccc(N(C)Cc4ccccc4)c([N+](=O)[O-])c3)C(=O)C2C1 (stereo not drawn)	37.8*
CC(C)Nc1cc2c(NC(C)C)onc2c2c1C(=O)c1ccccc1C2=O	87.2*
Nc1ccc(NCCO)c(N)c1	90.7*
COC(=O)c1ccc(N=Cc2c(OC(=O)c3cccc([N+](=O)[O-])c3)ccc3ccccc23)cc1	3.2
COc1cccc(Nc2nc(CC(C)=O)ns2)c1	-10.4
CN1C(=O)c2cccc3c(N4CCOCC4)ccc(c23)C1=O	-5.2
Cc1ccc(-c2nnc(SCC(=O)OC(C)C)o2)cc1	-1.0
COc1ccc(N2C(=O)C3C4C=CC(C3C2=O)C2C3C(=O)N(c5ccc(OC)cc5)C(=O)C3C42)cc1 (stereo not drawn)	-0.9
COC(=O)c1ccccc1NC(=O)c1ccc(N2CC3CC(C2)c2cccc(=O)n2C3)c(NC(=O)c2ccc(Br)o2)c1 (stereo not drawn)	-45.6
Cc1cccc(C(=O)c2ccccc2C(=O)O)c1O	6.0
Cc1ccc2cc3cc(C(=O)N4CCC(C)CC4)oc3nc2c1	-5.8
COc1cccc(C(=O)Cn2c(NCCCO)nc3ccccc32)c1	-4.6
CCOc1ccc2nc(NC(=O)c3ccc(Cl)cc3[N+](=O)[O-])sc2c1	2.5
NC(=O)c1ccc(N2CCCCC2)c(N2C(=O)CCC2=O)c1	-1.5
CCOc1ccccc1-n1cnc2cc(C(=O)O)ccc21	57.2*
COc1ccc2cc3cc(C(=O)N4CCC(N5CCCCC5)CC4)oc3nc2c1	46.0*
CC1(C)CC(=O)C(C(C2=C(O)CC(C)(C)CC2=O)c2cccc(O)c2O)C(=O)C1 (stereo not drawn)	3.4
C=CCC1C(C)=NN(C(=O)c2ccc(Cl)cc2)C1(C)O (stereo not drawn)	-6.0
C=CCSc1nnc2c(n1)OC(c1ccncc1)Nc1ccc(Br)cc1-2 (stereo not drawn)	-25.2
CC(C)(C)n1cnc2cc(NCc3ccncc3)ccc21	6.2
SMILES	14-3-3g Raf
Cc1ccc(-n2c(=O)[nH]cc(C(=O)Nc3ccc4c(c3)OCCO4)c2=O)cc1C	37.3*
CC12COc3ccccc3C1c1sc(=O)[nH]c1SC2 (stereo not drawn)	107.5*
Cc1ccc2cc3cc(C(=O)N4CCN(C5CCCCC5)CC4)oc3nc2c1	16.7
CCCCCCSc1nnc2c(n1)OC(c1cccnc1)Nc1ccccc1-2 (stereo not drawn)	68.2*
O=C1CCc2cc(S(=O)(=O)NCCC(=O)N3CCN(c4cccc(Cl)c4)CC3)ccc2N1	4.0
Cc1nc2ccccc2c(C(=O)O)c1C(=O)O	-3.5
O=c1[nH]c2c(s1)C1c3c(ccc4ccccc34)OCC1CS2 (stereo not drawn)	3.1
CN(C)C(=S)Oc1ccc(C(=O)Nc2ccc3ccccc3c2)cc1	4.0
N=c1ncn(Cc2ccccc2)c2nc(SCc3ccccc3)[nH]c12	-11.1
COc1ccc(C(C)=O)c2c(O)cccc12	3.3
CCn1c(CSc2nnc(-c3cccnc3)n2-c2ccccc2C)nc2cc(C(=O)O)ccc21	126.9*
CCN(CC)c1ccc2cc(C(=O)Nc3ccccn3)c(=O)oc2c1	7.0
COc1ccccc1S(=O)(=O)Cc1ccc(C(=O)NCc2ccc3c(c2)OCO3)o1	-7.4
CCC(CC)C(=O)Nc1c2c(nn1-c1cccc(Cl)c1)CS(=O)(=O)C2	-2.7
O=C1c2cccc3c([N+](=O)[O-])ccc(c23)C(=O)N1c1ccccc1	4.2
CCc1ccc(S(=O)(=O)N=C2C=C(Nc3ccccc3)C(=O)c3ccccc32)cc1	-93.3
CCNc1c2c3c(cccc3n(C)c1=O)C(=O)c1ccccc1-2	53.7*
O=C(O)C1Sc2[nH]c(=O)sc2C2c3ccccc3OC(=O)C12 (stereo not drawn)	-33.8
O=C(c1cnccn1)N1CCN(c2ccccc2F)CC1	-26.6
COc1cc(OC)cc(C(=O)Nc2ccc(-c3nc4cc(C(C)C)ccc4o3)cc2)c1	-8.5
CCOc1cc(NC(=O)c2ccco2)c(OCC)cc1NC(=O)Cc1ccc(OC)c(OC)c1	1.4
COc1ccccc1C1c2c(oc3ccc(Cl)cc3c2=O)C(=O)N1c1cc(C)on1 (stereo not drawn)	2.4
OC(CN1CCCCC1)CN(c1ccccc1)c1ccccc1 (stereo not drawn)	-5.8
COc1ccc(-c2nc(CSCC(=O)N3CCC(C(N)=O)CC3)c(C)o2)cc1OC	2.6
CSc1ccc(OC(=O)c2ccccc2F)cc1	-5.0
Cc1ccc(C)c(Nc2c([N+](=O)[O-])ccc3nonc23)c1	-13.3
